For some assays here: Potency and affinity values are given separately.
Assays:
Design in all cases: scale not given: direction of the effect not stated beside the values
[1] = biological target: Protein translocase subunit SecA (Escherichia coli (strain K12)) (UniProt P10408); assay: Assay to Identify E. coli SecA ATPase Inhibitors; type: functional; conditions: 30 µM
[2] = biological target: T1, Ubiquitin-activating enzyme e1, putative (Leishmania donovani (strain BPK282A1)) (UniProt E9BSI1); assay: Leishmania donovani Ubiquitin Activating Enzyme (LdE1); type: functional; conditions: 30 µM
T1 sequence (whole entry): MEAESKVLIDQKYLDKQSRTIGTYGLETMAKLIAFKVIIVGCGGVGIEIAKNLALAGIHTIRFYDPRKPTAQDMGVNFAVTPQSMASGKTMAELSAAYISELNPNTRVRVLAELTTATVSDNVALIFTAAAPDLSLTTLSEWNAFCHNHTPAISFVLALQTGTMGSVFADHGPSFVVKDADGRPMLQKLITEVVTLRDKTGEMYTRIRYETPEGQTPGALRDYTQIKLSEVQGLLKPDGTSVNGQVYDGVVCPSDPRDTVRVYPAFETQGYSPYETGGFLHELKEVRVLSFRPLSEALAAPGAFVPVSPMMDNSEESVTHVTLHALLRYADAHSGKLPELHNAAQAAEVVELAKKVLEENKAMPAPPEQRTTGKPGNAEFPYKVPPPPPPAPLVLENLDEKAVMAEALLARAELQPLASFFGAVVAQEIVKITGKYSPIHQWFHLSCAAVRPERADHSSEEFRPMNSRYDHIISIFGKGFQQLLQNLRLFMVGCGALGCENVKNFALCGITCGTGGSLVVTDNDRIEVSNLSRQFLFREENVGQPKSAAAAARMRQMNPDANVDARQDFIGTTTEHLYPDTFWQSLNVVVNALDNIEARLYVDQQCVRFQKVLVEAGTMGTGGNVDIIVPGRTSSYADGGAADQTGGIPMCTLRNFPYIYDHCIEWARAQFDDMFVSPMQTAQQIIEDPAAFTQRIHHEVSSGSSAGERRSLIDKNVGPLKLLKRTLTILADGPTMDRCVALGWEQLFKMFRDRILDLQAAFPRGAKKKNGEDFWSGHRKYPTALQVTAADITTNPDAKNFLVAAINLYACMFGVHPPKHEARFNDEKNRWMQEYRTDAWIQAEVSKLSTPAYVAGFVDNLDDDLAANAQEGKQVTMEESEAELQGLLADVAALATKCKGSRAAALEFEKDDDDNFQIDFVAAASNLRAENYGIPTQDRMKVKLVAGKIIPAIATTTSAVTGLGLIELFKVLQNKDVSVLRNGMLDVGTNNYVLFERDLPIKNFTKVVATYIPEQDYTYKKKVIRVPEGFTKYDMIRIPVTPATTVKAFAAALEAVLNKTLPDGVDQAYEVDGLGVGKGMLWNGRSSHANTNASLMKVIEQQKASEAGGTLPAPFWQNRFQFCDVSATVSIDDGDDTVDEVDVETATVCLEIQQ

[3] = biological target: AMP-activated protein kinase, AMPK (Homo sapiens) (UniProt P54646+O43741+P54619+Q9UGJ0+Q9Y478+Q13131+Q9UGI9); assay: AMP-dependent Kinase enzyme assay. An in vitro enzyme assay that detects ADP turnover that is directly proportional to AMPK activity. This uses naive AMPK that is activated during the assay with MK-8722; type: functional; conditions: 30 µM
[4] = biological target: Sialic acid-binding Ig-like lectin 9 (Homo sapiens) (UniProt Q9Y336); assay: Hs-Siglec9 ALPHAscreen SOP 20170721; conditions: 10 µM
Sialic acid-binding Ig-like lectin 9 (Homo sapiens), sequence (Q9Y336 whole entry): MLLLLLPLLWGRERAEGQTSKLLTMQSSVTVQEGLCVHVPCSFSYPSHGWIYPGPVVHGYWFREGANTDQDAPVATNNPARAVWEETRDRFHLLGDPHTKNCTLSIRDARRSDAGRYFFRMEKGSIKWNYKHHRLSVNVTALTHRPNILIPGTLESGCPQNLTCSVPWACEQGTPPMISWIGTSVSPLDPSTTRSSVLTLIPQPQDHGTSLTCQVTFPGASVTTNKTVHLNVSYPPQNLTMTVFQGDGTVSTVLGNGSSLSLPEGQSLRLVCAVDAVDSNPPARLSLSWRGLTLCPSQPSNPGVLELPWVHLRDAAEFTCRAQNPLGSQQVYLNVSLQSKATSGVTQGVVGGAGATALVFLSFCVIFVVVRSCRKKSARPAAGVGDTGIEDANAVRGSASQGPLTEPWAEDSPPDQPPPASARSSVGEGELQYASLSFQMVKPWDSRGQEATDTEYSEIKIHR

[5] = test system: Trypanosoma cruzi; assay: Trypanosoma cruzi phosphomannomutase and mannose-1-phosphate guanylyltransferase assay; type: functional; conditions: 10 µM
[6] = biological target: T2, Arginase-2, mitochondrial (Homo sapiens) (UniProt P78540); assay: in vitro enzyme assay to detect the production of urea directly proportional to the activity of Arginase II; type: functional; conditions: 33.3 µM; also: in the data most compounds retested in dose-response had high values
T2 sequence (whole entry): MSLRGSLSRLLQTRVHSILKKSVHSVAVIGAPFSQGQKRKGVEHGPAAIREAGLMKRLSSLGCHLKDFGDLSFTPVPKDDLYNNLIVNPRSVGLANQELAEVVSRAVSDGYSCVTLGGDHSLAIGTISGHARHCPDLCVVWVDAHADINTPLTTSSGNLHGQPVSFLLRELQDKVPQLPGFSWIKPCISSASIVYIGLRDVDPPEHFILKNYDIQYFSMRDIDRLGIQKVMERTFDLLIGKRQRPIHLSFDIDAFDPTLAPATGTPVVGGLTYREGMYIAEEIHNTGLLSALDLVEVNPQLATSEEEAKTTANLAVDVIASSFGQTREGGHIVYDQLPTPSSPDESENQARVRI

[7] = biological target: T3, Proteasome subunit beta (Trypanosoma cruzi) (UniProt O96673); assay: Trypanosoma cruzi proteasome chymotrypsin-like activity (TcProtChymo) assay.; also: in the data most compounds retested in dose-response had high values; type: functional; conditions: 9.37 µM
T3 sequence (whole entry): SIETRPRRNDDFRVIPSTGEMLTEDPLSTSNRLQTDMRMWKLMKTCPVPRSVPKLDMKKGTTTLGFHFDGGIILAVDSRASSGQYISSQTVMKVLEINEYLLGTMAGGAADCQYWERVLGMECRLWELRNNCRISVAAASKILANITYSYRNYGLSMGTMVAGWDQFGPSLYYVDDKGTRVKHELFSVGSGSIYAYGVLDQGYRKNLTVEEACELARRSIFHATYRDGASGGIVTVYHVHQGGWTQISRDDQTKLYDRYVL

[8] = organism: Homo sapiens; assay: To identify inhibition of the IFN signalling (Jak-Stat) pathway via expression of an eGFP reporter gene under the control of an IFN-stimulated response element (ISRE) containing MxA promoter.; type: functional; conditions: 30 µM
[9] = biological target: T4, Tyrosyl-tRNA synthetase, putative (Trypanosoma cruzi (strain CL Brener)) (UniProt Q4DSP6); assay: Trypanosoma cruzi tyrosyl tRNA synthetase (TcYRS) _High Tyrosine SOP; type: functional; conditions: 30 µM; also: in the data most compounds retested in dose-response had high values
T4 sequence (whole entry): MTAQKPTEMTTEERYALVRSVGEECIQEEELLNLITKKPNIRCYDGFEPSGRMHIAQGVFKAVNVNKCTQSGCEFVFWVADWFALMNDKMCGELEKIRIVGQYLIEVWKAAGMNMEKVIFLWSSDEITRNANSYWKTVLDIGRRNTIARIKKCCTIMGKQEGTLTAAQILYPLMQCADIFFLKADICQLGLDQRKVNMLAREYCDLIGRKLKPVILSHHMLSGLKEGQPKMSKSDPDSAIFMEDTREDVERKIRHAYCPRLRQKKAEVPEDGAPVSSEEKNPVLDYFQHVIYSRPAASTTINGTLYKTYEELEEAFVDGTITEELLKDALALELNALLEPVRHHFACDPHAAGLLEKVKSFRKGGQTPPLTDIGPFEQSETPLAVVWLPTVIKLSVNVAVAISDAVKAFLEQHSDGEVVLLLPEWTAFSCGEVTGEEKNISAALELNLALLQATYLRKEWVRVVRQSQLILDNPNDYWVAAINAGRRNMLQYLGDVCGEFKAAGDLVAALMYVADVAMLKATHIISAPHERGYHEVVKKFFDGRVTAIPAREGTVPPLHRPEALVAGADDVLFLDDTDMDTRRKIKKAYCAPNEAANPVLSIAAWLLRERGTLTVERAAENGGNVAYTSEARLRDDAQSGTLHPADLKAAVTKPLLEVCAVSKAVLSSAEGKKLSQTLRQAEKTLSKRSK

[10] = biological target: T4, Tyrosyl-tRNA synthetase, putative (Trypanosoma cruzi (strain CL Brener)); assay: Trypanosoma cruzi tyrosyl tRNA synthetase (TcYRS) SOP; type: functional; conditions: 30 µM
[11] = biological target: Chromo domain-containing protein 1 (Saccharomyces cerevisiae (strain ATCC 204508 / S288c) (Baker's yeast)) (UniProt P32657); assay: ScCHD-1 Enzyme Inhibition Assay; type: functional; conditions: 30 µM; also: in the data most compounds retested in dose-response had high values
Chromo domain-containing protein 1 (Saccharomyces cerevisiae (strain ATCC 204508 / S288c) (Baker's yeast)), sequence (P32657 whole entry, the tested form may be a part): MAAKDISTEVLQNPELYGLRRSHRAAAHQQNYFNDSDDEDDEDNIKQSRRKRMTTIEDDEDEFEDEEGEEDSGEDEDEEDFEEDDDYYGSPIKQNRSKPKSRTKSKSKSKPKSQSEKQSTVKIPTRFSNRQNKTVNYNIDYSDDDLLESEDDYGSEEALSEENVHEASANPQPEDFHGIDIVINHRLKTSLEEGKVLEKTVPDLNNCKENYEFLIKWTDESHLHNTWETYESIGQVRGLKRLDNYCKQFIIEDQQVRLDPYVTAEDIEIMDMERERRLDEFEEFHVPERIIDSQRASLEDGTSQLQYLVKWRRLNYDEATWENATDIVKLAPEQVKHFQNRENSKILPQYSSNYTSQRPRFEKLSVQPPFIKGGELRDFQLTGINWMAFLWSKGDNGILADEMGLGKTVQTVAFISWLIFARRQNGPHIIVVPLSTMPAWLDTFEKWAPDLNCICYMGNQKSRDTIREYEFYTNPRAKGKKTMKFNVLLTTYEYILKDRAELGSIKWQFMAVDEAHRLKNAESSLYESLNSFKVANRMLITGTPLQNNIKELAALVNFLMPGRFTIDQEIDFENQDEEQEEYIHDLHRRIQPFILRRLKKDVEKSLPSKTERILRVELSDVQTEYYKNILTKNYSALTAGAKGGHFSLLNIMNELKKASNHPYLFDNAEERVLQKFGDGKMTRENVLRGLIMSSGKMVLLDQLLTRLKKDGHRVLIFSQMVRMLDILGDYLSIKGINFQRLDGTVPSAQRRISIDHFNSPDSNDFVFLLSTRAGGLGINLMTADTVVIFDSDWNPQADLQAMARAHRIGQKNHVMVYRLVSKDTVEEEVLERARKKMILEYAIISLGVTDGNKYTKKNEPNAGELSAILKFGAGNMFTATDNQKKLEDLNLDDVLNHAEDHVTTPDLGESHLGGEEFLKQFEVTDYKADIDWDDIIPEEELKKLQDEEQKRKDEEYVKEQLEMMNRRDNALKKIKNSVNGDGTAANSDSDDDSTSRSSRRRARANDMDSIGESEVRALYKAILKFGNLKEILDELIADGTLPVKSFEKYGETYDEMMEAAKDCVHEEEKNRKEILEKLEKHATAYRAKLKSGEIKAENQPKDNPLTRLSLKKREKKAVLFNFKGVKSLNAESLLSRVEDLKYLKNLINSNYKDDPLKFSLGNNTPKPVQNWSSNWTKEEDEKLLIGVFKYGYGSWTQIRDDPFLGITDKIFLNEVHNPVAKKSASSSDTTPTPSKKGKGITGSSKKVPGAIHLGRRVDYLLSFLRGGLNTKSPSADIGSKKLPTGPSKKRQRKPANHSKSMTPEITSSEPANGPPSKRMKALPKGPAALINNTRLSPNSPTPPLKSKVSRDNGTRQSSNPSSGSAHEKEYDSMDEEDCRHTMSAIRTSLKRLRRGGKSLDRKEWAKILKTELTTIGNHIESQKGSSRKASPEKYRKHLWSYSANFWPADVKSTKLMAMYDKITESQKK

Protein translocase subunit SecA (Escherichia coli (strain K12)), sequence (P10408 whole entry): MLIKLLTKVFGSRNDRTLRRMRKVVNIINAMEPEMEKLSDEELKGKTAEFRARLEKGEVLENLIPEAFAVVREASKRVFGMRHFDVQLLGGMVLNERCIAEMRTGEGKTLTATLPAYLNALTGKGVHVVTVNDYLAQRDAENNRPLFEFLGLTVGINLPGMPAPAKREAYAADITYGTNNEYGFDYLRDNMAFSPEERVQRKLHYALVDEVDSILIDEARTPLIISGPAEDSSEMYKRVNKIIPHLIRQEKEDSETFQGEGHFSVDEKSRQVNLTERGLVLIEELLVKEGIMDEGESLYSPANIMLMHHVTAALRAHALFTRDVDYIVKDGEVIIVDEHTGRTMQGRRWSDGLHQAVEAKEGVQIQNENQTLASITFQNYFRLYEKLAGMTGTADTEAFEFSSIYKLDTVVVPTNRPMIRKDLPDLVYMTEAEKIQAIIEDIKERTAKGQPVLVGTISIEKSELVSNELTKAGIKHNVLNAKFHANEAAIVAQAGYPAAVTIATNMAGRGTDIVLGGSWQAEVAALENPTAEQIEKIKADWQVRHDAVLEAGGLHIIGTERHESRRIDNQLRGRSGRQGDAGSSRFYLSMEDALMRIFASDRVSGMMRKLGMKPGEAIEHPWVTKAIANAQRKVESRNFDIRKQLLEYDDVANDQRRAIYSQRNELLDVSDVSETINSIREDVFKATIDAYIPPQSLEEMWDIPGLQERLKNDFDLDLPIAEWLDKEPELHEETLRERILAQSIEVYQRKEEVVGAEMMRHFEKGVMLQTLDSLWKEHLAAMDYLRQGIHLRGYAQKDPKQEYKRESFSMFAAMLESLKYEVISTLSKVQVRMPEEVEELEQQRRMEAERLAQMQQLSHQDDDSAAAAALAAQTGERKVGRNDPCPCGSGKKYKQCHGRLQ

Row | SMILES | Percent Effect [1] [%] | Percent Effect [2] [%] | Percent Effect [3] [%] | Percent Effect [4] [%] | Percent Effect [5] [%] | Percent Effect [6] [%] | Percent Effect [7] [%] | Percent Effect [8] [%] | Percent Effect [9] [%] | Percent Effect [10] [%] | Percent Effect [11] [%]
1 | Cc1ncc2c(n1)CCN(C(=O)Cc1c(C)noc1C)C2 | -8.55 | 13.2 | -4.54 | 7.88 | 9.62 | -1.44 | 8.21 | -0.465 | 9.36 | 18.5 | -7.72
2 | Cn1cc(C2CCCN2CCCc2nc(-c3cccs3)no2)cn1 (configuration not stated) | -0.777 | -32.4 | -4.52 | -1.6 | -3.87 | -6.41 | 7.03 | 18.4 | 4.43 | -6.17 | 0.396
3 | CC(=O)N1CCN(Cc2csc(-c3cnn(C)c3)n2)CC1 | -5.28 | 7.89 | -1.26 | 6.08 | 9.21 | -1.53 | 2.17 | 3.43 | 4.41 | 9.76 | -7.33
4 | Cc1ccc(C(=O)NCC2(O)CCOCC2)cc1Br | -4.53 | 5.41 | 0.131 | 12.8 | -0.772 | -2.38 | 7.07 | 19 | 4.76 | 7.32 | -2.67
5 | Cn1cccc1C(=O)N1CCN(CC2CC2)c2ncccc2C1 | -6.82 | 10.7 | -5.74 | 2.72 | 2.7 | -56.8 | 7.18 | 3.32 | 1.04 | 10 | -4.08
6 | COc1cc(CN2CC[C@@]3(CCCO3)[C@@H](O)C2)ccc1F | -3.6 | 14.9 | 6.46 | -2.68 | 2.96 | 0.696 | 3.74 | -18.1 | 6.45 | 16.9 | -12.2
7 | Cn1ccnc1-c1ccccc1C(=O)N1CCc2c(nc(N)[nH]c2=O)C1 | -3.72 | 7.79 | 3.19 | 4.47 | -2.06 | -6.9 | 16.8 | 5.31 | 4.3 | 11.1 | 3.09
8 | CC(C)(C)c1cc(CN2CC[C@@H](NC(=O)c3cccnc3)[C@H](O)C2)n[nH]1 | -3.5 | 1.39 | -10.7 | 10.3 | 4.37 | 17.7 | 6.49 | 15.6 | 3.16 | 12.8 | -6.81
9 | Cc1ccc(N2CCCC(NCC(=O)NCC3CC3)C2)nn1 (configuration not stated) | -4.97 | 6.33 | -6.37 | 2.61 | 1.13 | -1.94 | 15.8 | -5.61 | 7.29 | 15.2 | -25.7
10 | CN(CCNC(=O)NCc1ccncc1)C1CCCC1 | -0.694 | -5.41 | -4.53 | 1.79 | -3.3 | 0.401 | -6.31 | 7.43 | 1.48 | -1.24 | 2.18
11 | c1cnn(CCNCc2nnc(C3CC3)o2)c1 | -2.66 | 27.9 | -5.53 | -12.3 | 1.42 | -2.66 | 9.91 | 11.1 | 7.39 | 24.1 | -13.5
12 | c1ccc2oc(NC3CCCN(Cc4noc(C5CC5)n4)C3)nc2c1 (configuration not stated) | -1.73 | -5.41 | -1.19 | -0.829 | 4.63 | 3.81 | 7.93 | -1.13 | 2.65 | 4.88 | 5.42
13 | Cc1cnc(NC(=O)c2ccc(-n3ncc(C#N)c3N)cc2)s1 | -5.51 | 7.59 | 14.4 | 4.78 | -6.33 | -4.18 | 5.49 | 29 | 11.3 | 24.1 | -2.52
14 | O=C(NCC1CCOC1)c1csc(-c2cccc(Cl)c2)n1 (configuration not stated) | -3.12 | 10.4 | 3.54 | -3.81 | -5.24 | 0.712 | 8.62 | 25.1 | 1.94 | 14.6 | -5.77
15 | CC(C)OCCN1CCN(C(=O)c2cccc(CC#N)c2)CC1 | -0.779 | 18.2 | -4.35 | -10.2 | -8.99 | 4.27 | 11.2 | 18.6 | 4.85 | 9.76 | -7.58
16 | Cc1nn(C)c(C)c1C1CCCN1C(=O)c1ccc(CN(C)C)cc1 (configuration not stated) | -0.183 | 21.6 | 2.25 | -4.88 | 2.14 | 0.554 | 11.1 | 11.4 | -20.8 | 23.2 | -6.46
17 | O=C(NCc1cccs1)C1CN(C(=O)c2cccs2)CC12CCOCC2 (configuration not stated) | -3.46 | 8 | 5.07 | 1.33 | 0.193 | -43.5 | 14.4 | -4.96 | 2.08 | -312 | -2.49
18 | Cn1cc(-c2cnc(N3CCOCC3)nc2)cc1C(=O)N1CCOCC1 | -2.41 | 13.3 | 7.42 | 1.64 | -0.984 | 2.56 | 1.32 | 23.2 | 6.38 | 14.1 | -9.55
19 | CCNC(=O)c1ccoc1CN1c2ccccc2CC1C (configuration not stated) | -3.54 | 2.74 | 7.91 | 9.27 | -3.97 | 2.4 | 12.4 | 5.41 | 4.17 | 11.1 | 1.31
20 | CC(=O)NCCN1CCC(c2cccs2)CC1 | -3.79 | 5.48 | 4.81 | 1.43 | 6.27 | -1.36 | 17.9 | 3.79 | 2.15 | 10 | -6.86
21 | CCC(=O)Nc1nnc(CCCOc2ccccc2)s1 | -6.68 | -1.33 | 6.74 | 2.25 | 1.77 | -9.68 | 10.3 | -7.47 | 7.41 | 5.13 | -0.786
22 | O=C(c1ccc(O)c(Cl)c1)N1CCC(c2n[nH]c(C3CC3)n2)CC1 | -6.1 | 3.8 | -0.285 | -6.96 | -5.44 | -1.5 | 9.61 | 8.98 | 1.04 | 0 | -0.322
